Bioassay records: PubChem BioAssay, National Center for Advancing Translational Sciences (NCATS)
Only some compounds are listed: those with a hit (about 15% of all), similar ones and a draw of the others.
Sm TGR block: inhibitors of Schistosoma mansoni thioredoxin glutathione reductase; purified TGR, DTNB reduction, TNB absorbance 405 nm; 3% of 360,000 active; Q962Y6; AID 485364; Potency, µM (series often up to 114 µM), inactives show at the highest dose activity change, negative = inhibition, most hits filed as inhibitors; further: potency means the concentration at half of the fitted maximal effect; on the % scale 0 is the no-effect control and ±100 the full control effect; nearly all actives have a fitted effect of over 60% in size
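TGR 20 nM + NADPH 100 uM (dispensed conc.), cpd preinc 15 min RT; start with NADPH (500 uM addition) then DTNB (15 mM addition). Kinetic TNB absorbance, 405 nm filter. Four-parameter Hill fit across titration.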
Pf growth 48h: inhibits P. falciparum growth in the first generation, 48 h | P. falciparum luciferase growth in erythrocytes, 48 h | Potency, µM (series often up to 28.7 µM), without a hit: at the highest dose activity change, negative = inhibition, actives largely listed as inhibitors | 5.9% of 310,000 active | AID 504832; further: potency means the concentration at half of the fitted maximal effect; on the % scale 0 is the no-effect control and ±100 the full control effect
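Parasite viability was followed by luminescence of a genomically integrated firefly luciferase. Cultures held 0.1% parasitemia at 2% hematocrit (final), incubated under 5% CO2 at 37 C.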
Pf growth 96h: P. falciparum growth inhibition at 96 hours | P. falciparum luciferase reporter growth, 96 h | Potency, µM (highest dose often 28.7 µM), without a hit: at the top dose activity change, negative = inhibition, usual class: inhibitors | 6.9% of 320,000 active | AID 504834; further: potency means the concentration at half of the fitted maximal effect; on the % scale 0 is the no-effect control and ±100 the full control effect
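Compounds incubated with erythrocytes infected by luciferase-expressing P. falciparum (2% hematocrit, 0.05% parasitemia final) for 96 hours, 37 C in 5% CO2. Growth inhibition scored as decreased luciferase luminescence.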
HCV inhibitor: HCV inhibition | 3.4% of 340,000 active | Huh7.5.1 HCVcc-Cre infection, luciferase reporter, 44 h | Potency, µM (doses to about 41.8 µM), for the others: at the highest dose activity change, negative = inhibition, actives largely listed as inhibitors | AID 651820; further: potency means the concentration at half of the fitted maximal effect; on the % scale 0 is the no-effect control and ±100 the full control effect
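Infectious HCV cell culture screen: compound-treated cells (1,000/well, pre-plated 4 h) are infected with HCVcc-Cre at roughly 0.5 moi and grown 44 h. Infection is quantified by luciferase signal after 15 min substrate incubation at room temperature.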
SARS PLpro yeast: SARS-CoV PLP inhibition in yeast; 0.19% of 330,000 active; S. cerevisiae expressing SARS-CoV PLpro, growth rescue; AID 485353; Potency, µM (titrated, usually from 32.9 µM), inactives show at the top dose activity, positive = growth rescue, hits mostly activators; calls by dose curve; further: potency means the concentration at half of the fitted maximal effect; 0% is about no effect; nearly all actives have a fitted effect of over 55% in size
HCMV inh: inhibitors of human cytomegalovirus | 4.5% of 410,000 active | activity change, negative = inhibition, % at 57.5 µM | HFF cells, HCMV-luciferase reporter, 72 h; hits give low values | AID 1259415; in the data active means activity change below about -60%; inconclusive means no clear call, values can overlap the other calls; inactive means above about -39%; further: on the % scale 0 is the no-effect control and ±100 the full control effect
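Two-dose cell screen: HFF monolayers treated with compounds and infected with luciferase-expressing HCMV at 1 PFU/cell, 72 h at 37C, then lysed for luciferase measurement.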
The depositor's hits bear a star; u = inconclusive; x = not tested or not shown; ! = a repeat was not active; [ ] = dose if it differs, or a comment. Unless noted, the call rests on the fitted dose curve; in most records, active means well fitted curve in the direction sought with a large enough effect; inconclusive means small, poorly fitted or top-dose-only effect, or another doubt; inactive means no such curve, though single readings can be large; an effect the other way counts as inactive or inconclusive.

SMILES | Sm TGR block | Pf growth 48h | Pf growth 96h | HCV inhibitor | SARS PLpro yeast | HCMV inh
Cc1ccc(CCNC(=O)CS(=O)Cc2nc(-c3cccs3)oc2C)cc1 (stereo unspecified) | 8.9µM* | -9% | -7% | 1% | -5% | -33
COc1ccc(Cl)cc1NC(=O)c1ocnc1C | -17% | -2% | 1µM* | u | -7% | -27
NC(=O)C(=O)NCCCN1CCOCC1 | -2% | 20% | u | 5% | 1% | 9
Fc1ccc(/C=N/NC(=S)Nc2ccc(Cl)cc2Cl)cc1 | 1% | -3% | 2.1µM* | u | 1% | u
Cc1ccc(-c2nn(CC(=O)NN3CCOCC3)c(=O)c3ccccc23)cc1 | 13% | 26% | 19% | 5% | 0% | -16
O=C(Nc1nc2cc3c(cc2s1)OCO3)C1=COCCO1 | -4% | 32% | -12% | u | -33% | -71*
COc1cccc(CN2CCN(S(=O)(=O)c3ccc(Br)cc3)CC2)c1 | 1% | 5% | x | -1% | 4% | -27
O=C(NCCC1=CCCCC1)C1CCC(CNc2c(N3CCCC3)c(=O)c2=O)CC1 (stereo unspecified) | -1% | u | u | 36% | 2% | -19
Cc1cc(C(=O)CSc2nncs2)c(C)n1-c1c(C)n(C)n(-c2ccccc2)c1=O | -33% | 9% | x | 6% | -1% | -21
CN(Cc1ccccc1)C(=O)c1cccc(NC(=O)c2nsc3ccccc23)c1 | 6% | x | x | x | x | 0
CCOC(=O)CN(Cc1ccccc1)C(=O)OC(C)(C)C | 3% | 17% | 22% | x | 3% | x
O=C(Nc1cccc(Br)c1)c1ccc(CN2CCc3ccccc3C2)cc1 | 0% | -9% | 9.3µM* | 2.2µM* | x | -28
COc1cc(OC)cc(-c2c(C#Cc3ccsc3)c3cc(-c4ccc(C(N)=O)cc4)ccc3n2C)c1 | 28µM* | 1.3µM* | 1µM* | u | 4% | 22
Cc1cccc(/C=N/n2c(C)cc(C)c(C#N)c2=O)c1 | 0% | 5.2µM* | u | 24% | 2% | -12
CSc1nc(SCCO)c2sc3nc(-c4ccco4)c4c(c3c2n1)CC(C)(C)OC4 | 2.5µM* | u | u | u | 7% | 30
COc1ccc(NC(=O)C(C2CC2)n2c(=O)c(-c3ccccc3)nc3ccccc32)cc1 (stereo unspecified) | x | x | x | x | x | -34
Cc1ccc(S(=O)(=O)NC(=O)Nc2ccc(N(C)C)cc2)cc1 | 50µM* | 0.74µM* | 0.47µM* | u | -10% | -18
Fc1cc(F)c(-c2nc3ccccc3nc2-c2ccccc2)c(F)c1 | x | x | x | x | x | -12
CCC[C@H]1[C@@H](NS(=O)(=O)c2cccc([N+](=O)[O-])c2)CC[C@@]23CCCN2C(=O)CCC[C@@H]13 | x | x | x | x | x | 18
COc1ccc(C2C=C(c3ccccc3)Nc3nc(CCCO)nn32)cc1 (stereo unspecified) | 25µM* | u | u | 3% | 2% | 11
CC(C)(C(=O)N1CCC1(C)C(=O)NS(=O)(=O)c1cccc(C#N)c1)c1ccccc1 (stereo unspecified) | x | x | x | x | x | 3
O=C1NC[C@@H](CCCCN2C[C@H](Cc3ccc(O)cc3)N(CCc3ccccc3)C(=O)C2=O)N(CCc2ccc(O)cc2)C1=O | x | x | x | x | x | 4
CCN1C(=S)SC(=O)C1=C1C=C(C)N(CCO)C(C)=C1 | 62%[11.4 µM] | x | 27% | -16% | 0% | -68*
CC(=O)Nc1ccc(C(=O)NNC(=O)c2cccs2)cc1 | -21% | 33% | u | 11% | 24% | -67*
O=c1oc(C2(O)CCCCC2)cc2ccccc12 | x | x | x | -85% | x | -24
SMILES | Sm TGR block | Pf growth 48h | Pf growth 96h | HCV inhibitor | SARS PLpro yeast | HCMV inh
COc1ccc(C2C=C(c3ccc(Cl)cc3)Nc3nc(NC(C)=O)nn32)cc1 (stereo unspecified) | u | u | -13% | x | 3% | x
CCCc1nc2cc3c(cc2[nH]1)n(C)c(=O)n3C | 22µM* | -12% | -23% | u | -2% | 22
O=C(Cn1c(=O)c2cccn2c2ccc(F)cc21)Nc1cccc(F)c1 | 0% | x | x | x | x | 11
O=C(CCNC(=O)c1ccccc1Cl)Nc1nnc(C2CC2)s1 | -23% | -14% | -29% | u | 0% | 16
O=C(NCc1ccc(F)cc1)c1cc(C2CCCCN2C(=O)CCc2ccccc2)on1 (stereo unspecified) | x | x | x | x | x | -29
Cc1nnc(SCc2ccc(Cl)c(Cl)c2)s1 | -6% | 32% | -86% | 0% | -1% | 35
O=C(c1ccco1)N1CCCC(c2nc3c(nnn3Cc3c(Cl)cccc3Cl)c(=O)[nH]2)C1 (stereo unspecified) | -30% | u | -10% | -27% | 8% | -9
CCCc1c(C(=O)N/N=C(\CC)c2ccccc2)nnn1-c1nonc1N | x | x | x | x | x | -63*
Cc1ccc(CN2CCCC2(C)C(=O)NC(C)C)cc1 (stereo unspecified) | x | x | x | x | x | -20
Cc1ccc(-c2nc(C(=O)NCCCN3CCOCC3)cc3c2[nH]c2ccccc23)cc1 | 0% | 5.9µM* | 6.6µM* | 11µM* | -7% | -36
CN1C[C@@H]2C(c3ccccc3)C3(c4cccnc4)CC2(C3)[C@H]1c1ccccc1 (stereo partly specified) | u | 12µM* | 12µM* | u | -5% | -21
CCOC(=O)c1cc2c(C)n(-c3ccc(OCC)cc3)c(C)c2ccc1=O | u | u | 4.1µM* | u | -13% | u
Clc1ccc(C2[C@H]3CN(Cc4cccnc4)[C@H](c4ccccc4)C34CC2(c2cccnc2)C4)cn1 (stereo partly specified) | u | 10µM* | 4.7µM* | -20% | 1% | -15
CCOc1ccc(-c2noc(-c3cccnc3)n2)cc1OC | 5% | 141% | 9.3µM* | -12% | 1% | 65
CCc1ccccc1NC(=O)CCc1c(C)nn(-c2ccc(N3CCOCC3)nn2)c1C | 3% | -10% | 59% | 4% | 15% | -62*!
COC1C(O)C(O)C(O)C(O)C1O (stereo unspecified) | x | x | x | 4% | x | 5
C[n+]1c(-c2ccccc2)cc2c(=Cc3ccccc3)c3ccccc3n21 | x | x | x | u | x | -99*
Cn1c2ccccc2c(=O)c2ccc(NCCc3cccs3)cc21 | x | x | x | 11µM* | 3% | 196
